# In PubChem BioAssay (NCATS):
# Several values for one entry are separate records, joined by “and”; a condition that tells them apart may be missing. Equal values may be shown once. Records with an inconclusive call do not appear. Activity calls are given as the source filed them. Unless noted, calls follow the shape of the dose curve; as a rule, active = well fitted curve in the direction sought with a large enough effect; inconclusive = small, poorly fitted or top-dose-only effect, or another doubt; inactive = no such curve, though single readings can be large; an effect the other way counts as inactive or inconclusive.
# Experiments:
# [1] = target: Calcium and integrin-binding protein 1 (Homo sapiens) (UniProt Q99828); assay: Primary qHTS for Identification of Calcium Integrin Binding Protein 1 (CIB1) Competitor (AID 1508620); conditions: CIB1-GST / FITC-alphaIIb peptide fluorescence polarization; series mostly up to 114 µM;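 also: GST tagged CIB1 binding a fluorescein labelled alphaIIb integrin peptide tracer; top concentration of the series differs between compounds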
# How it was run: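 CIB1-GST (1 uM final) and compound incubated 15 min at room temperature before adding FITC-alphaIIb peptide tracer (100 nM final). Competition for binding read by fluorescence polarization (ex 480, em 540) after another 15 min at room temperature.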
# [2] = target: Cytochrome P450 2D6 (Homo sapiens) (UniProt P10635); assay: Cytochrome P450 family 2 subfamily D member 6 (CYP2D6) small molecule antagonists: luciferase biochemical (cell-free) qHTS assay (AID 1645840; active = well fitted curve in the direction sought with a large enough effect in the repeat runs; an effect the other way counts as inactive or inconclusive; also: nearly all actives have a fitted effect of over 55% in size; also: potency is read from the fitted curve at half-maximal effect); conditions: P450-Glo CYP2D6 enzyme, luciferin luminescence, 1 h; series mostly up to 57.4 µM
# How it was run: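 P450-Glo CYP2D6 system: proluciferin substrate converted by enzyme to luciferin, read by luminescence proportional to activity. Enzyme-substrate mix with compound 10 min at room temperature, then NADPH regeneration 1 h before detection reagent.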
# [3] = target: Cytochrome P450 2C9 (Homo sapiens) (UniProt P11712); assay: Cytochrome P450 family 2 subfamily C member 9 (CYP2C9) small molecule antagonists: luciferase biochemical (cell-free) qHTS assay (AID 1645842; active = well fitted curve in the direction sought with a large enough effect in the repeat runs; an effect the other way counts as inactive or inconclusive; also: nearly all actives have a fitted effect of over 55% in size; also: potency is read from the fitted curve at half-maximal effect); conditions: P450-Glo CYP2C9 enzyme assay, luciferin luminescence; series mostly up to 57.4 µM
# How it was run: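 P450-Glo CYP2C9 system: proluciferin substrate with enzyme in mix containing 0.4% BSA, 10 min at room temperature, then NADPH regeneration solution added and incubated 1 h at 37C. Detection reagent stopped reaction; luminescence read after 20 min as RLU.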
# [4] = Primary qHTS for inhibitors of nuclear receptor binding SET domain protein 2 (NSD2) in an isogenic RCH-ACV NSD2 p.E1099K mutant (9B) (AID 1645876); conditions: RCH-ACV NSD2 E1099K (9B) viability, CellTiter-Glo, 72 h; series mostly up to 44.9 µM; also: nearly all actives have a fitted effect of over 70% in size; also: potency is read from the fitted curve at half-maximal effect
# [5] = Primary qHTS for inhibitors of nuclear receptor binding SET domain protein 2 (NSD2) in an RCH-ACV wild type WT cells (2C) (AID 1645877); conditions: RCH-ACV (leukaemia line) NSD2 WT (2C) viability, CellTiter-Glo, 72 h; series mostly up to 44.9 µM; also: nearly all actives have a fitted effect of over 70% in size; also: potency is read from the fitted curve at half-maximal effect
# [6] = target: N-terminal Xaa-Pro-Lys N-methyltransferase 1 (Homo sapiens) (UniProt Q9BV86); assay: Confirmatory qHTS for Inhibitors of N-terminal methyltransferase 1 (NTMT1): MTaseGlo Assay (AID 1645874); conditions: NTMT1 enzyme, MTase-Glo SAH luminescence; series mostly up to 100 µM; also: nearly all actives have a fitted effect of over 65% in size; also: potency is read from the fitted curve at half-maximal effect
# How it was run: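 SPKRIA peptide at 1 uM was methylated by 125 nM NTMT1 using 100 uM SAM over 30 min at room temperature, following a 15 min compound preincubation. Product SAH was detected luminescently.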
# Sequence of N-terminal Xaa-Pro-Lys N-methyltransferase 1 (Homo sapiens) (Q9BV86 whole entry, looked up): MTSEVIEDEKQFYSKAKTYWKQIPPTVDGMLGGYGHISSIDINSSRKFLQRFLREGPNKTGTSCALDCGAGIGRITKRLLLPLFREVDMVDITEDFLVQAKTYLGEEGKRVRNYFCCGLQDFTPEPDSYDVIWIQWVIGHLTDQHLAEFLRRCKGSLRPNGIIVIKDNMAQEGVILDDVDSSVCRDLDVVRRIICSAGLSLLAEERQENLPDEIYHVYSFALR
# Sequence of Calcium and integrin-binding protein 1 (Homo sapiens) (Q99828 whole entry, looked up): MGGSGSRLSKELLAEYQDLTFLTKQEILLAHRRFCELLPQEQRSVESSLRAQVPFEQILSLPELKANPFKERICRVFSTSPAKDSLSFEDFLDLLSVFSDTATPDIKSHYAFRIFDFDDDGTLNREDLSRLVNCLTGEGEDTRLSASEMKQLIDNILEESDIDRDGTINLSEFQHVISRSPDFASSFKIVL
# Sequence of Cytochrome P450 2D6 (Homo sapiens) (P10635 whole entry, looked up): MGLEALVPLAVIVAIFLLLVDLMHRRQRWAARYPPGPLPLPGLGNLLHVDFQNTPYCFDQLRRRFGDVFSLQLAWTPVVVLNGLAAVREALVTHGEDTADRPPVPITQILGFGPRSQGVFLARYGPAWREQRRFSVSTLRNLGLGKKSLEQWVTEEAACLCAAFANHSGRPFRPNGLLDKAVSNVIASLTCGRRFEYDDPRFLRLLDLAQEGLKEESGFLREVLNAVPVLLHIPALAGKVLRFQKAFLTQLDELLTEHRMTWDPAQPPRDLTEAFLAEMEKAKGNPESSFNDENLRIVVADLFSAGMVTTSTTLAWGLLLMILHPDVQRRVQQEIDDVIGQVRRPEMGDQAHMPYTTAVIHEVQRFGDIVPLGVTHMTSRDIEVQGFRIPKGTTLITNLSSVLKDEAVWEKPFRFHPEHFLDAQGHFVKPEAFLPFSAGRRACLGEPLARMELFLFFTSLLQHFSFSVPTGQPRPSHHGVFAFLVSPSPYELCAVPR
# Sequence of Cytochrome P450 2C9 (Homo sapiens) (P11712 whole entry, looked up): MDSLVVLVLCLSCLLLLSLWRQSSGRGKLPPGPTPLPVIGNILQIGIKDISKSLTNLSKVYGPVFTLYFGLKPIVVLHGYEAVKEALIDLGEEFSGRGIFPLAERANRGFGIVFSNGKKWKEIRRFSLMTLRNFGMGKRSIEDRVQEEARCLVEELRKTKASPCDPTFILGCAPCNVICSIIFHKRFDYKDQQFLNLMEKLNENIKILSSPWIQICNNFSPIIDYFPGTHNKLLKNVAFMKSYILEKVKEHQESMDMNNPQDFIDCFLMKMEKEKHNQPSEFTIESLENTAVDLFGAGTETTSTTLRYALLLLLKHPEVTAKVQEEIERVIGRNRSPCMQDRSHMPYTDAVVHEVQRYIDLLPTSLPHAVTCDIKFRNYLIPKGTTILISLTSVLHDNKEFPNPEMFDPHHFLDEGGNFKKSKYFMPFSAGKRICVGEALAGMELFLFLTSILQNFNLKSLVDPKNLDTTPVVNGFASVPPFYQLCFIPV
SMILES,Potency [1],Potency [2],Potency [3],Potency [4],Potency [5],Potency [6]
CCN(c1cc(-c2ccc(CN3CCOCC3)cc2)cc(C(=O)NCc2c(C)cc(C)[nH]c2=O)c1C)C1CCOCC1,inactive,23.9 µM (active),3.38 µM (active),inactive,,
N#Cc1cc(-c2ccnc(Nc3ccc(N4CCOCC4)cc3)n2)ccc1OC1CCOCC1,inactive,inactive,2.13 µM (active),1.45 µM (active),,
O=C(Nc1nc2ccc([N+](=O)[O-])cc2s1)C1CCCCC1,inactive,1.9 µM (active),19 µM (active),20.5 µM (active),,
Cc1c(C(=O)Nc2ccc(N3CCC(N4CCOCC4)CC3)c(C#N)c2)cnn1-c1ccc(Cl)cc1,inactive,12 µM (active),2.13 µM (active),0.23 µM (active),0.23 µM (active),
COc1ccc2nc(-c3cc(OC)c(OC)c(OC)c3)cc(C(=O)NCC(=O)Nc3ccc(C(C)=O)cc3)c2c1,inactive,inactive,7.56 µM (active),12.9 µM (active),,inactive
COc1cc(-c2cn(C3CCc4c(F)cccc4N(CC(F)(F)F)C3=O)nn2)ccc1-n1cnc(C)c1 (stereo not given),inactive,26.8 µM (active),12 µM (active),18.3 µM (active),,
O=c1cc(N2CCN(c3cccc(C(F)(F)F)c3)CC2)[nH]c(=O)n1C1CCCCC1,inactive,inactive,3.01 µM (active),inactive,,
CN(C)CCN(Cc1ccc(-c2ccc(CNCCc3ccccc3)cc2)cc1)C(=O)CCC1CCCC1,inactive,0.601 µM (active),19 µM (active),2.58 µM (active),2.3 µM (active),
Cc1ccc(NC(=O)N2CCN(c3nc(N)nc4sc(-c5cccnc5)nc34)CC2)cc1,inactive,13.5 µM (active),3.01 µM (active),0.258 µM (active),0.23 µM (active),inactive
COc1ccc2c(NC(=O)Nc3cccc(C(F)(F)F)n3)ccnc2c1,inactive,inactive,3.01 µM (active),4.09 µM (active),3.25 µM (active),
Nc1cccc(CNC(=O)c2ccc(Oc3ccc(OCc4cccc(F)c4)cc3)nc2)c1,inactive,inactive,9.52 µM (active),11.5 µM (active),,
N#CC(CCCN1CCC(O)(c2ccc(Cl)cc2)CC1)(c1ccccc1)c1ccccc1,inactive,0.536 µM (active),23.9 µM (active),5.15 µM (active),6.49 µM (active),
COc1cc2c(Nc3cc(F)c(Cl)c(Cl)c3)ncnc2cc1OCC1CCCN(C)CCC1,inactive,16.9 µM (active),19 µM (active),3.25 µM (active),5.15 µM (active),31.6 µM (active)
COC(=O)c1cc(Br)cnc1N1CCC(NC2CCCCC2)C(O)C1 (stereo not given),inactive,0.019 µM (active),inactive,inactive,,
O=S(=O)(Cc1ccccc1)Nc1ccc(-c2ccc3c(cnn3-c3ccc(F)cc3)c2)c(C(F)(F)F)c1,inactive,inactive,6.01 µM (active),18.3 µM (active),0.183 µM (active),inactive
CN(C)C(=O)Nc1cc(-c2ccccc2)ccc1N(C)C,inactive,inactive,15.1 µM (active),,,inactive
NCCOc1cc(C(=O)Nc2cc(OCCN)c3ccccc3n2)nc(C(=O)Nc2cc(OCCN)c3ccccc3n2)c1,inactive,inactive,inactive,4.09 µM (active) and 7.42 µM (active),5.78 µM (active) and 8.33 µM (active),43.5 µM (active)
CC(C)c1ccc(-c2cc(=O)c3ccccc3o2)cc1,inactive,15.1 µM (active),5.35 µM (active),23 µM (active),,
COc1ccc(-c2csc(NC(=O)[C@H]3CCCCN3S(=O)(=O)c3ccc(C)cc3)n2)cc1,inactive,inactive,2.13 µM (active),18.3 µM (active),,
O=C(COc1ccc2ccccc2c1Br)Nc1cccnc1,inactive,0.301 µM (active),8.49 µM (active),inactive,,
Cc1cn2cc(C(=O)N(C)CCO)cc(NC3CCOc4cccc(C)c43)c2n1 (stereo not given),inactive,inactive,19 µM (active),inactive,inactive,
Cc1ccccc1CN1CCn2c1nc1c(c2=O)CN(Cc2ccccc2)CC1,inactive,13.5 µM (active),8.49 µM (active),inactive,inactive,
O=C(O)c1ccc(S(=O)(=O)N(Cc2ccc(OC(F)(F)F)cc2)c2ncc(C(F)(F)F)cc2Cl)cc1,inactive,inactive,23.9 µM (active),,,
CC[C@H]1CN(c2nc(N)c(C(N)=O)nc2Cl)CCN1C1CCN(Cc2ccc(Cl)cc2)CC1,inactive,12 µM (active),7.56 µM (active),inactive,,
Cc1nc(C(=O)N2CCC[C@H]2Cc2nnc(-c3ccccc3)o2)c(-c2ccccc2F)s1,inactive,inactive,10.7 µM (active),inactive,inactive,
CC(=O)NCc1cccc(OC[C@@H](O)CNCCc2ccc(NS(=O)(=O)c3ccccc3)cc2)c1,inactive,0.849 µM (active),0.674 µM (active),inactive,inactive,
Nc1nccc(-c2c(-c3ccc(F)cc3)ncn2C2CCCCC2)n1,inactive,15.1 µM (active),16.9 µM (active),9.16 µM (active) and 11.8 µM (active),14.5 µM (active) and 10.5 µM (active),
COc1ccc(N2CCN(C(=O)c3cc4c(s3)-c3ccccc3S(=O)(=O)C4)CC2)cc1,inactive,inactive,10.7 µM (active),inactive,inactive,
COc1ccc(-c2ccc3c(N4CCOCC4C)nc(N4CCOCC4C)nc3n2)cc1CO (stereo not given),inactive,inactive,4.77 µM (active),0.0325 µM (active),0.0515 µM (active),
CCC(C)CNCC(=O)N1CCC2SC=CC2C1COc1cccc(C)c1 (stereo not given),inactive,0.0756 µM (active),12 µM (active),23 µM (active),18.3 µM (active),
